Assay outcomes deposited in PubChem by National Center for Advancing Translational Sciences (NCATS).
Most compounds without a hit are left out; they make up all but 2.3% or so of the library.
Tau fluor cs = counter-screen for tau fibril formation inhibitors. tau K18 P301L Alexa594 fluorescence, heparin fibrillization. Potency, µM (doses to about 57.7 µM). 280,000 tested, 0.93% active. AID 1463; further: nearly all actives have a fitted effect of over 55% in size
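Human K18 P301L tau (15 uM unlabeled plus 0.24 uM Alexa 594-labeled, final) in 100 mM sodium acetate pH 7 was mixed with compound and 20 uM heparin and incubated 6 hr at 37 C.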
Coupling enz = coupling enzyme interference in Giardia aldolase counter-screen. coupling enzyme system counterscreen, AmpLite Red fluorescence. 290,000 tested, 0.67% active. activity change, negative = inhibition, % at 58.2 µM, hits read low; in the data active means activity change below about -30%
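Final compound at 57.5 uM, incubated 10 min at RT with coupling enzyme reagent (glyceraldehyde-3-phosphate), then 20 min with substrate and AmpLite Red detection. Fluorescence read at 525/598 nm; tests interference with the coupling assay, not aldolase inhibition.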
Tau fibril FP = blocks human tau fibril formation measured by polarization; P10636; K18 P301L tau heparin fibrillization, Alexa594 FP, 6 h; Potency, µM (series often up to 57.7 µM), actives largely listed as inhibitors; 280,000 tested, 0.39% active; further: nearly all actives have a fitted effect of over 55% in size
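Quantitative HTS format: compounds meet 15 uM recombinant K18 P301L tau and Alexa 594-tau tracer in 100 mM sodium acetate pH 7; 20 uM heparin triggers fibrillization at 37 C over 6 hr; FP gives the signal.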
Tau fibril ThT = tau fibrillization inhibition (ThT binding) | P10636 | recombinant tau K18 P301L, heparin-induced fibrillization, ThT fluorescence | Potency, µM (highest dose often 57.4 µM), hits mostly inhibitors | 270,000 tested, 2.1% active | AID 1460; further: nearly all actives have a fitted effect of over 55% in size
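Using a mix of unlabeled (15 uM) and Alexa 594-labeled (0.24 uM) tau K18 P301L, heparin-triggered fibrillization over 6 hr at 37 C was scored by ThT fluorescence.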
USP1-UAF1 inh = blocks the human USP1/UAF1 deubiquitinase complex; recombinant USP1/UAF1, Ub-Rhodamine cleavage fluorescence; O94782; 390,000 tested, 0.23% active; Potency, µM (titrated, usually from 57.1 µM), actives largely listed as inhibitors; further: nearly all actives have a fitted effect of over 60% in size
Target sequence (O94782 whole entry, looked up): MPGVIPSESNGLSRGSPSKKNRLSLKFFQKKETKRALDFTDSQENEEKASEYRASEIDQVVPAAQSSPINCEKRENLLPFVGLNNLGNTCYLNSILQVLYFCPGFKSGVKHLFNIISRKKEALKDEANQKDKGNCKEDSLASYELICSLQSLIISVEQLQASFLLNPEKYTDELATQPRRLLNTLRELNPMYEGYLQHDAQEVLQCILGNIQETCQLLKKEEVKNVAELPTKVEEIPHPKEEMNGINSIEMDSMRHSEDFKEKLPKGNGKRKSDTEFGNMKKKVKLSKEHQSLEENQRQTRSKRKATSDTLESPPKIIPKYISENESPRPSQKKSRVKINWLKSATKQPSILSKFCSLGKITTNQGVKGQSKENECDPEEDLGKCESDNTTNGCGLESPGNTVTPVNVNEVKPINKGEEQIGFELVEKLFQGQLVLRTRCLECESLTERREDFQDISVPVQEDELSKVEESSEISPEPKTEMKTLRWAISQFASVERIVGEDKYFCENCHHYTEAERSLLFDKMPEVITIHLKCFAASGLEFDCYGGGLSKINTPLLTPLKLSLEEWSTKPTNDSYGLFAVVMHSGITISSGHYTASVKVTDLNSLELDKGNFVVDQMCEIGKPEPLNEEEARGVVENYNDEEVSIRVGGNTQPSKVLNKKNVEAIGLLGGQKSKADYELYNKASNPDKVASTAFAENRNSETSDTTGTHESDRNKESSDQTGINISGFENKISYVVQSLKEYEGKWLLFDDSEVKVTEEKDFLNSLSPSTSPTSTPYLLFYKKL
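1 nM enzyme complex + cpd, 15 min RT; start with Ub-Rho 150nM final; kinetic fluorescence ex 480/em 540, 6 reads q60 s. Buffer 50mM HEPES pH 7.8, 0.5mM EDTA, 0.1 mg/ml BSA, 1mM TCEP, 0.01% Tween-20.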
Each line names hits and unclear results; the compound was inactive in the other large screens; ! = not confirmed by another sample; [ ] = another dose, or the depositor's remark. Unless noted, the call rests on the fitted dose curve; in most records, active means well fitted curve in the direction sought with a large enough effect; inconclusive means small, poorly fitted or top-dose-only effect, or another doubt; inactive means no such curve, though single readings can be large; an effect the other way counts as inactive or inconclusive.

Cc1nnsc1C(=O)N/N=C/c1ccc2ccccc2c1O	Tau fibril FP inconclusive, Tau fibril ThT 3.16µM
CCN(CC)c1sc(S(=O)(=O)c2ccccc2)nc1S(=O)(=O)c1ccc(C)cc1	USP1-UAF1 inh inconclusive (no result: Coupling enz)
Nn1cnnc1N/N=C/c1ccc(Cl)cc1Cl	none (no result: Tau fluor cs, Tau fibril FP, Tau fibril ThT)
COC(=O)NC(c1ccco1)C(C(C)=O)C(=O)OC (centres undefined)	Tau fibril ThT inconclusive (no result: USP1-UAF1 inh)
N#C/C(=C/c1ccc(N2CCOCC2)o1)C(=O)Nc1ccccc1	Tau fibril ThT inconclusive, USP1-UAF1 inh 25µM
Cc1cccc(NCc2ccc(N(C)C)cc2)n1	none (no result: Tau fluor cs, Tau fibril FP, Tau fibril ThT)
COc1cc2nc(NCCC(C)C)n3nc(-c4ccccc4)nc3c2cc1OC	none (no result: Coupling enz)
CCOc1ccc(C(=O)Nc2ccc3c(c2)OCCO3)cc1Br	Tau fluor cs 16µM[quencher], Tau fibril ThT inconclusive (no result: Coupling enz)
O=C1N/C(=N\S(=O)(=O)c2ccccc2)S/C1=C\c1cc([N+](=O)[O-])ccc1O	USP1-UAF1 inh inconclusive (no result: Tau fluor cs, Tau fibril FP, Tau fibril ThT)
Cc1c(C(=O)O)cccc1-c1ccc(/C=N/Nc2ccc(Br)cc2)o1	Tau fluor cs inconclusive, Tau fibril ThT 11µM
NC(CSS(=O)(=O)O)=NCCC12CC3CC(CC(O)(C3)C1)C2	Tau fibril FP inconclusive, Tau fibril ThT 3.55µM, USP1-UAF1 inh inconclusive
Cc1ccccc1N/N=C/c1sc(=O)n(Cc2cccc(C(=O)O)c2)c1Cl	Tau fluor cs inconclusive, Tau fibril ThT 28µM
CCOc1cc(N2CCOCC2)c(OCC)cc1NC(=O)COC(=O)C1CCCN1S(=O)(=O)c1ccccc1F (centres undefined)	none (no result: Tau fluor cs, Coupling enz, Tau fibril FP, Tau fibril ThT)
O=C(Cc1ccc(S(=O)(=O)N2CCOCC2)s1)Nc1nc2c(s1)CCCC2	Coupling enz -59, Tau fibril ThT inconclusive, USP1-UAF1 inh inconclusive
CN1/C(=C\C=C2/C(=O)Oc3ccccc3C2=O)C(C)(C)c2ccccc21	Tau fluor cs inconclusive, Tau fibril ThT inconclusive, USP1-UAF1 inh inconclusive
CC1CN(C(=O)N2CCC(C(=O)NC3CCCCCC3)CC2)c2cc(Cl)ccc2O1 (centres undefined)	Tau fluor cs inconclusive, Tau fibril FP inconclusive, Tau fibril ThT 20µM (no result: Coupling enz)
CCC(CC)C(=O)Nc1nnc(S(=O)(=O)N2CCCC2)s1	none (no result: Tau fluor cs, Tau fibril FP, Tau fibril ThT)
O=C(N/N=C/c1ccc(OC(=O)c2ccccc2)c([N+](=O)[O-])c1)c1ccc(O)cc1	Tau fluor cs inconclusive, Tau fibril ThT 8.91µM
Cc1ccsc1CN(C(=O)COc1cccc(C)c1C)C1CCS(=O)(=O)C1 (centres undefined)	USP1-UAF1 inh inconclusive (no result: Coupling enz)
CCc1ccc[n+](-c2[nH]c(=O)sc2/C=N/N=C(\[O-])CCn2c3ccccc3c3ccccc32)c1	Tau fluor cs inconclusive, Tau fibril ThT 16µM
O=C(N/N=C/c1cccc([N+](=O)[O-])c1)c1cccc(Br)c1	none
COc1ccc(-c2ccc(C3C(C#N)=C(N)Oc4n[nH]c(C)c43)o2)cc1 (centres undefined)	Tau fluor cs inconclusive, Tau fibril ThT 4.5µM, USP1-UAF1 inh inconclusive
O=[N+]([O-])c1ccc(C2Nc3cccc4cccc(c34)N2)cc1	Tau fluor cs 12.6µM[quencher], Tau fibril FP inconclusive, Tau fibril ThT 14.1µM
O=C(Nc1cccc(C(F)(F)F)c1)c1cccnc1NCCO	none (no result: Tau fluor cs, Tau fibril FP, Tau fibril ThT)
OC1c2ccccc2-c2nc3ccccc3cc21 (centres undefined)	Tau fibril ThT inconclusive (no result: USP1-UAF1 inh)
CCNc1ccc(Br)cc(C(=O)/C=C/c2ccc(Cl)cc2)c1=O	Tau fluor cs inconclusive, Tau fibril FP inconclusive, Tau fibril ThT 14.1µM, USP1-UAF1 inh 31.6µM
O=C(/C=C\c1ccco1)Nc1ccc(N2CCN(C(=O)c3ccccc3)CC2)cc1	Tau fluor cs inconclusive, Tau fibril ThT 11µM
CC1=NOC(=O)/C1=C\c1ccc(-c2ccc(Br)cc2)o1	Tau fibril ThT 28.2µM, USP1-UAF1 inh inconclusive
COC(=O)C(C)n1nnc2sc(-c3ccccc3)cc2c1=O (centres undefined)	Tau fibril ThT inconclusive
Cc1[nH]c2ccccc2c1/C=N/Nc1ccccn1	Tau fluor cs 16µM[quencher], Tau fibril ThT 10µM (no result: USP1-UAF1 inh)
O=C(O)C1=C(C2CCCCC2)C(=O)c2ccccc21	none (no result: Tau fluor cs, Coupling enz, Tau fibril FP, Tau fibril ThT)
Cc1cc(Nc2cccc(Cl)c2)nc2ccc(NC(=O)c3cccc(N(C)C)c3)cc12	Tau fluor cs 4.47µM[quencher], Tau fibril ThT inconclusive (no result: Coupling enz)
COc1ccc(CNC(=O)C2CCN(C(=O)N3CCOc4ccc(Cl)cc43)CC2)cc1	Tau fibril ThT inconclusive (no result: Coupling enz)
Cc1ccc(C)c2[nH]c(=O)c(CN(CCN3CCOCC3)Cc3nnnn3CC3CCCO3)cc12 (centres undefined)	none
COc1cc(/C=N/NC(=O)COc2c(C)cc([N+](=O)[O-])cc2C)ccc1OC(=O)c1ccccc1	none
COc1ccccc1N1CCN(S(=O)(=O)c2ccc3nc(-c4ccccc4)[nH]c3c2)CC1	Tau fluor cs inconclusive, Tau fibril FP 22.4µM
NC(=O)N/N=C/c1ccc(N2CCOCC2)s1	Tau fibril ThT inconclusive
O=C(C1=C(O)C(=O)N(c2ncccn2)C1c1ccc(Cl)cc1)c1ccco1 (centres undefined)	none
Cc1cc2cc(C(c3nnnn3C(C)(C)C)N(Cc3ccco3)CC3CCCO3)c(=O)[nH]c2cc1C (centres undefined)	Tau fibril ThT inconclusive (no result: Coupling enz)
Cc1ccc2[nH]cc(C(c3ccccc3)c3cccs3)c2c1 (centres undefined)	Tau fluor cs 7.94µM[quencher], Tau fibril FP inconclusive, Tau fibril ThT inconclusive, USP1-UAF1 inh inconclusive (no result: Coupling enz)
COc1c(CO)cc(CO)cc(CO)c1=O	Tau fibril ThT inconclusive (no result: USP1-UAF1 inh)
COc1ccc(-n2c(=O)c(CCc3ccccc3)nc3cnc(N4CCNCC4)nc32)cc1	none (no result: Tau fluor cs, Tau fibril FP, Tau fibril ThT, USP1-UAF1 inh)
CC1Cc2ccccc2N1S(=O)(=O)c1nnc(NC(=O)c2ccccc2Br)s1 (centres undefined)	Tau fluor cs inconclusive, Tau fibril ThT 12.6µM (no result: Coupling enz)
COc1ccc(S(=O)(=O)c2cn(CC(=O)Nc3ccccc3)c3ccc(Cl)cc3c2=O)cc1	none (no result: Coupling enz)
Cc1cccc2nc(-c3ccccn3)c(Nc3ccc(F)cc3)n12	Tau fluor cs inconclusive, Tau fibril ThT inconclusive (no result: Coupling enz)
CC1(OC(=O)C2CCCC2)C(=O)C=C2C=C(c3ccsc3)N(C3CC3)C=C2C1=O (centres undefined)	Coupling enz -30.2!, Tau fibril ThT inconclusive, USP1-UAF1 inh inconclusive
CC1=C(n2nnc3ccccc32)C(c2ccccc2)C(C#N)=C(N)O1 (centres undefined)	Coupling enz -42.2, Tau fibril ThT inconclusive
O=C(Cn1c(=O)n(Cc2ccco2)c(=O)c2ccccc21)Nc1ccc(Cl)cc1Cl	none (no result: Coupling enz)
Cc1ccccc1OCC(=O)Nc1nnc(S(=O)(=O)N2CCCCCC2)s1	Tau fibril ThT 3.2µM (no result: Coupling enz)
CN(C)c1ccc(/C=C/C(=O)c2cc(Cl)ccc2O)cc1	Tau fluor cs inconclusive, Tau fibril ThT 4µM
Cc1ccc(CC2CC(=O)N(Cc3ccco3)C2=O)cc1 (centres undefined)	none
COc1ccccc1/C=C/C=C1N=C(/C=C/c2ccc(Cl)cc2)OC/1=O	Tau fibril ThT 12.6µM
O=C(c1ccco1)[C@@H]1[C@@H]2C(=O)N(c3ccc(F)cc3)C(=O)[C@@H]2C2c3ccccc3C=CN21 (some centres undefined)	Tau fluor cs inconclusive, Coupling enz -40, Tau fibril FP inconclusive, Tau fibril ThT 25µM (no result: USP1-UAF1 inh)
